PubChem BioAssay AID1962 (The Scripps Research Institute Molecular Screening Center, 2009)
“And” between values parts separate entries of the source, which are not always exact repeats. Identical values can stand only once. In all, about 300,000 compounds went through this assay and about 2,500 (0.83%) were called active.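 Rule for the calls: active = inhibition above the mean of all tested compounds plus 3 SD, set per screening campaign (cut at about 24% in these data); inactive = the rest.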 The list comes from a sample in which actives are over-represented; it also holds similar structures and randomly drawn compounds.

tested on: tRNA 2'-phosphotransferase TPT1 (Candida albicans SC5314); test: tRNA 2'-phosphotransferase blockers, C. albicans – biochemical, fluorescence polarization, primary screen (AID 1962); settings: recombinant caTPT1, FP RNA substrate dephosphorylation; at 5 µM; hits give high values;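 note: plate controls were DMSO alone for no effect and ferristatin control at 100 nM for full effect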

| Structure (SMILES) | inhibition |
| --- | --- |
| CCC(=NCc1ccco1)c1c(O)n(Cc2ccccc2)c(=O)[nH]c1=O | 3.72% (inactive) |
| CN(C)CCCN=Cc1c(O)n(Cc2ccco2)c(=O)[nH]c1=O | 1.6% (inactive) |
| CC(C)(C)c1ccc(CN2C(=O)CN=C(c3ccccc3)c3ccccc32)cc1 | 2.92% (inactive) |
| O=C1CC(=O)N(Cc2ccccc2)C(=O)N1CCCCCCN1C(=O)CC(=O)N(Cc2ccccc2)C1=O | 71.4% (active) |
| Cn1c(O)c(C=Nc2ccc3c(c2)CCC3)c(=O)n(C)c1=O | -3.76% (inactive) |
| O=C(CN1CCCC1=O)NCCc1ccccc1 | -1.43% (inactive) |
| COc1ccc2c(c1)[C@]13CCCCC1C(C2)N(C)CC3 (stereo partly specified) | -1.13% (inactive) |
| COc1cccc(C(=O)N2C[C@H]3C[C@@H](C2)c2cccc(=O)n2C3)c1 | -1.64% (inactive) |
| Cc1ccc(-n2c(-c3ccc([N+](=O)[O-])cc3)nc3ccccc3c2=O)cc1 | -3% (inactive) |
| COc1ccc(C2N3CC(C)(C)CN23)cc1 (stereo unspecified) | 0.1% (inactive) |
| Fc1ccc(C2N3CCCN23)cc1 (stereo unspecified) | -5.01% (inactive) |
| CC(C)n1c(=O)c(C=Nc2ccc(Br)cc2)c(O)n(Cc2ccco2)c1=O | 27.9% (active) |
| CC(C)Nc1nc(Cl)nc(NC(C)C)n1 | -2.15% (inactive) |
| O=C(COc1ccc2ccccc2c1)N1CCN(Cc2ccncc2)CC1 | -1.1% (inactive) |
| CN(C)C(=O)Oc1cc(OC(=O)N(C)C)cc(C(O)CNC(C)(C)C)c1 (stereo unspecified) | -1.53% (inactive) and -2.15% (inactive) |
| Cc1ccc(N2C(=O)NC(=O)C(CCc3ccncc3)(Cc3cccc(Cl)c3Cl)C2=O)cc1 (stereo unspecified) | 3.87% (inactive) |
| CC/C(=N\NC(=O)c1ccccc1O)c1c(O)n(Cc2ccccc2)c(=O)[nH]c1=O | 46.6% (active) |
| O=C(N/N=C/c1c(O)n(Cc2ccccc2)c(=O)[nH]c1=O)c1ccccc1 | 2.3% (inactive) |
| CN(c1ccccc1)c1ccc([N+](=O)[O-])c2nonc12 | 14.5% (inactive) |
| CCOc1ccc(-c2cc(C)[n+](CCN(CC)CC)c(-c3ccc(OCC)cc3)c2)cc1 | -0.45% (inactive) |
| CC1CCCCN1Cc1cccnc1 (stereo unspecified) | -4.61% (inactive) |
